IL-1B inflam inh – inhibitors of inflammasome signaling (IL-1 beta secretion); THP-1 LPS/ATP IL-1B secretion, AlphaLISA, 16 h; stronger effect = lower value; activity change, % at 57.5 µM; 4.7% of 360,000 active; in the data active = activity change below about -50%; inconclusive = mostly about -30% to -49%
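THP-1 cells pretreated 1 hr with compounds (up to 57.5 uM final), then stimulated with LPS (250 ng/mL final) plus ATP (1.25 mM final); secreted IL-1B measured by AlphaLISA after 16 hr, decreased signal indicating inhibition.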
HT1080NT lethal – kills 2HG-producing HT-1080-NT fibrosarcoma cells | HT-1080-NT fibrosarcoma viability, CellTiter-Glo ATP luminescence, 48 h | Potency, µM (series often up to 46.1 µM), usual class: cytotoxic | 1.6% of 360,000 active | AID 686970;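 note: NT is the 2HG producing partner of a matched IDH1 knockdown line; nearly all actives have a fitted effect of over 55% in size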
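Compounds were tested in concentration-response format on HT-1080-NT cells for 48 hours at 37 degrees C. Cell viability came from CellTiter-Glo luminescence; curves were classified by r2, response magnitude and activity.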
DT40 TDP1 CPT – DT40-hTDP1 cell growth loss with CPT. chicken DT40 Tdp1-/-;hTDP1 cells + 20 nM CPT, ATP luminescence, 48 h. Potency, µM (top dose mostly 46.2 µM), actives largely listed as inhibitors. 12% of 420,000 active. AID 686979; note: nearly all actives have a fitted effect of over 55% in size
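Chicken DT40 Tdp1-/- cells complemented with human TDP1, 400 cells/well, exposed to compounds plus 20 nM camptothecin for at least 48 h at 37 C; viability read as ATP content by CellTiter-Glo luminescence.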
TDP1 cell noCPT – qHTS for Inhibitors of human tyrosyl-DNA phosphodiesterase 1 (TDP1): qHTS in cells in absence of CPT | DT40 Tdp1-/- hTDP1 cells, no CPT, ATP luminescence, 48 h | Potency, µM (top dose mostly 46.2 µM), actives largely listed as inhibitors | 15% of 420,000 active | AID 686978, 2013; note: nearly all actives have a fitted effect of over 55% in size
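Luminescent ATP content (CellTiter-Glo) served as the growth readout. Knockout chicken DT40 cells expressing human TDP1 were exposed to compounds without camptothecin for a minimum 48 hr at 37 °C.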
HT1080 IDH1KD tx – kills HT-1080 cells with IDH1 knockdown. HT-1080 IDH1 knockdown viability, ATP luminescence, 48 h. Potency, µM (doses to about 46.1 µM), actives largely listed as cytotoxic. 2% of 360,000 active
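After a 2 h attachment period, IDH1KD HT-1080 cells took pin-transferred compound for 48 h at 37 °C; ATP-based luminescence after 10 min room-temperature reagent incubation reported viability.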
uPA generation – cell surface uPA generation inhibition; cell surface uPA generation assay, qHTS; AID 540303; 0.31% of 330,000 active; Potency, µM (top dose mostly 38.3 µM), hits mostly inhibitors; active = well fitted inhibition curve with a large enough effect; inconclusive = small, poorly fitted or top-dose-only effect; inactive = no such curve, though single readings can be large or run the other way; tested in mouse RAW 264.7 cells; note: nearly all actives have a fitted effect of over 55% in size
Of the large screens only hits and unclear results are named; the others gave an inactive call. Sampled rows, rich in hits. Any-hit rate of the full collection: about 19%. Unless noted, calls come from the whole dose curve; as a rule, active = well fitted curve in the direction sought with a large enough effect; inconclusive = small, poorly fitted or top-dose-only effect, or another doubt; inactive = no such curve, though single readings can be large; an effect the other way counts as inactive or inconclusive.

C=C1CCC[C@]2(C)C[C@H]3OC(=O)C(CNCCN(CC)CC)[C@H]3CC12 (stereo partly drawn)	IL-1B inflam inh -96.5, DT40 TDP1 CPT inconclusive, TDP1 cell noCPT 16.4µM, HT1080 IDH1KD tx inconclusive
CC1Cc2cc(-c3csc(NC(=O)Cc4ccccc4)n3)ccc2N1S(C)(=O)=O (stereo not drawn)	IL-1B inflam inh -83.8, HT1080NT lethal inconclusive, DT40 TDP1 CPT 16.4µM, TDP1 cell noCPT 10µM, HT1080 IDH1KD tx inconclusive
COc1cc(/C=C/C(=O)c2ccccc2O)cc(OC)c1OC	IL-1B inflam inh -98, HT1080NT lethal inconclusive, TDP1 cell noCPT inconclusive, HT1080 IDH1KD tx inconclusive, uPA generation inconclusive
CN1CCN(C(=O)OC2CC3CC2[C@H]2CCCCN2C3=O)CC1 (stereo partly drawn)	none (no result: uPA generation)
O=C(COc1ccccc1)NCC(c1ccco1)N1CCN(c2ccc(F)cc2)CC1 (stereo not drawn)	IL-1B inflam inh -53.7, DT40 TDP1 CPT inconclusive, TDP1 cell noCPT inconclusive
COc1ccc(C)cc1Nc1nc2cc(Cl)c(Cl)cc2nc1-n1nc(C)cc1C	none (no result: IL-1B inflam inh, HT1080NT lethal, HT1080 IDH1KD tx, uPA generation)
COc1ccccc1Cn1c(=S)[nH]c2cc(C(=O)NCCCN3CCOCC3)ccc2c1=O	HT1080NT lethal 16µM, DT40 TDP1 CPT inconclusive, TDP1 cell noCPT inconclusive, HT1080 IDH1KD tx inconclusive
CCc1nc2ccc(C(=O)Nc3cccc(OC)c3)cn2c1N(CC)CCOC	DT40 TDP1 CPT 13µM, TDP1 cell noCPT 18µM (no result: uPA generation)
CCOc1ccc(NC(=O)Cn2c(CCC(=O)O)ccc2-c2ccc(C)cc2)cc1	TDP1 cell noCPT inconclusive (no result: IL-1B inflam inh, HT1080NT lethal, HT1080 IDH1KD tx, uPA generation)
Nc1nc2n(n1)C(c1cccs1)CC(c1ccc(F)cc1)N2 (stereo not drawn)	none
CC(/C=N\Nc1nnc2c(n1)[nH]c1c(C)cccc12)=C\c1ccco1	DT40 TDP1 CPT 9.2µM, TDP1 cell noCPT 10µM, HT1080 IDH1KD tx inconclusive
Cc1ccc(NC(=O)c2oc3ccc(S(=O)(=O)N4CCCCCC4)cc3c2C)c(C)c1	none (no result: IL-1B inflam inh, HT1080NT lethal, HT1080 IDH1KD tx, uPA generation)
Cc1cccc(CN2C3=NCCCN3c3ccccc32)c1	HT1080NT lethal inconclusive, DT40 TDP1 CPT 21µM, TDP1 cell noCPT 15µM, HT1080 IDH1KD tx inconclusive
CCN(CC)S(=O)(=O)c1ccc(NC(=O)[C@H](CCSC)N2Cc3ccccc3C2=O)cc1	DT40 TDP1 CPT inconclusive, TDP1 cell noCPT 23.1µM (no result: IL-1B inflam inh, HT1080NT lethal, HT1080 IDH1KD tx, uPA generation)
NS(=O)(=O)c1ccc(CNC(=S)Nc2ccc(Cl)c(Cl)c2)cc1	HT1080NT lethal inconclusive, TDP1 cell noCPT inconclusive
N#Cc1ccccc1NC(=O)Nc1ccc(Cl)cc1	none
Cc1ccc(S(=O)(=O)Nc2c(C)n(C)n(-c3ccccc3)c2=O)cc1C(=O)OC(C)C(=O)N(C)c1ccccc1 (stereo not drawn)	none
Cc1nc(NCCCn2ccnc2)c2ccccc2n1	TDP1 cell noCPT inconclusive
C=CCN1CCN(C(c2ccccc2)c2nnnn2CCC(C)C)CC1 (stereo not drawn)	DT40 TDP1 CPT 6.51µM, TDP1 cell noCPT 6.51µM, HT1080 IDH1KD tx inconclusive
COc1cc(-c2nnc(Sc3ccc(C(F)(F)F)cc3[N+](=O)[O-])o2)cc(OC)c1OC	IL-1B inflam inh inconclusive, DT40 TDP1 CPT 20.6µM, TDP1 cell noCPT 23.1µM (no result: uPA generation)
Cn1c(=O)c2c(nc(CCC3CCCC3)n2C)n(C)c1=O	DT40 TDP1 CPT inconclusive, TDP1 cell noCPT inconclusive
O=C(NNc1nc(-c2ccccc2)cs1)c1ccco1	HT1080NT lethal inconclusive, DT40 TDP1 CPT inconclusive, TDP1 cell noCPT 16µM
COc1cccc(Cl)c1NC(=O)N1CCN(c2ccnc3cc(Cl)ccc23)CC1	DT40 TDP1 CPT inconclusive, TDP1 cell noCPT 23µM
O=C(NCC(c1cccnc1)N1CCN(c2ccccc2F)CC1)C1CCCCC1 (stereo not drawn)	DT40 TDP1 CPT inconclusive, TDP1 cell noCPT 10.3µM
OC[C@@H]1CN(Cc2ccc(-c3ccccc3)cc2)C[C@H](n2cnc3c(NCc4ccncc4)ncnc32)O1	HT1080NT lethal inconclusive, DT40 TDP1 CPT 2.9µM, TDP1 cell noCPT 3.3µM, HT1080 IDH1KD tx 23µM (no result: uPA generation)
CCOC(=O)C1(CCOc2ccccc2)CCN(Cc2cc(OC)c(O)c(OC)c2)CC1	DT40 TDP1 CPT 29µM, TDP1 cell noCPT inconclusive
O=C(NCC1CCCCC1)c1csc([C@@H]2C[C@H](O)[C@@H](CO)O2)n1	none (no result: uPA generation)
CN(Cc1ccccc1)C(=O)COC(=O)CCC(=O)c1ccc(F)cc1	none
CC1CN(C(=O)c2ccc(COc3ccc4ccccc4c3)o2)CC(C)O1 (stereo not drawn)	DT40 TDP1 CPT inconclusive, TDP1 cell noCPT inconclusive
COCc1ccc(C(=O)N2CCCC(Nc3ccc(C(C)C)cc3)C2)s1 (stereo not drawn)	DT40 TDP1 CPT inconclusive, TDP1 cell noCPT inconclusive
COc1ccc(N2CCN(C(CNC(=O)C(=O)NCc3cccnc3)c3ccco3)CC2)cc1 (stereo not drawn)	none
c1ccc(-c2cn(-c3ccccc3)c3ncnc(NCCCN4CCOCC4)c23)cc1	IL-1B inflam inh -85.7, HT1080NT lethal inconclusive, DT40 TDP1 CPT inconclusive, TDP1 cell noCPT inconclusive, HT1080 IDH1KD tx inconclusive
Cc1cccc(OCC(=O)N2CCN(C(=O)COc3ccc(Cl)cc3)CC2)c1	DT40 TDP1 CPT inconclusive, TDP1 cell noCPT inconclusive
CC(C)C[C@@H](CN)NC(=O)c1nc[nH]c1C(=O)N[C@@H](C)C(=O)CNC[C@H](CC(C)C)NC(=O)c1nc[nH]c1C(=O)N[C@@H](Cc1ccccc1)C(=O)O	none
CCC(C)(C)NC(=O)c1cc(S(=O)(=O)N2CCCCC2)ccc1N1CCOCC1	none
CCN(CC)c1ncnc2c1ncn2[C@H]1CN(Cc2ccco2)C[C@@H](CO)O1	DT40 TDP1 CPT inconclusive (no result: uPA generation)
CC1CC2=C(NC(=S)NC2c2ccccc2F)/C(=C/c2ccccc2F)C1 (stereo not drawn)	DT40 TDP1 CPT inconclusive, TDP1 cell noCPT inconclusive
CC(=O)Nc1ccc(-c2nnc3n(Cc4ccc(C)cc4)c(=O)c4ccccc4n23)cc1	none (no result: IL-1B inflam inh, HT1080NT lethal, HT1080 IDH1KD tx, uPA generation)
CC[C@@H]1CC=C[C@H]2[C@H]1C(=O)N(Cc1ccccc1)[C@H]2c1ccoc1	IL-1B inflam inh -106.8, HT1080NT lethal inconclusive, DT40 TDP1 CPT 16.4µM, TDP1 cell noCPT 14.6µM, HT1080 IDH1KD tx inconclusive, uPA generation inconclusive
O=c1cccc2n1Cc1cc3ccccc3nc1-2	DT40 TDP1 CPT inconclusive, TDP1 cell noCPT inconclusive, uPA generation 7.9µM
Cc1cccc(-c2cc3nc(C)cc(NCCCn4ccnc4)n3n2)c1	IL-1B inflam inh -106, HT1080NT lethal inconclusive, DT40 TDP1 CPT inconclusive, TDP1 cell noCPT 23µM, HT1080 IDH1KD tx inconclusive
COc1c(C(CC(C)C)OC(C)=O)ccc2c1C(=O)OCc1cc(C)cc(O)c1O2 (stereo not drawn)	DT40 TDP1 CPT 9.2µM, TDP1 cell noCPT 11.6µM, HT1080 IDH1KD tx inconclusive, uPA generation inconclusive
Cc1ccccc1NC(=S)NCc1ccccc1	DT40 TDP1 CPT 29.1µM, TDP1 cell noCPT 23.1µM
CCOc1ccccc1N(CC(=O)NCCSCc1ccco1)S(=O)(=O)c1ccccc1	DT40 TDP1 CPT inconclusive, TDP1 cell noCPT inconclusive

High-throughput results from PubChem.
